# Source: PubChem
# In the library only some 5.2% were active in any assay of this set; here they are far more common.
# rTrxR1 inhibitor: blocks rat thioredoxin reductase 1. actives 1% (n = 390,000). O89049. recombinant rTrxR1, NADPH fluorescence consumption, selenite substrate. Potency, µM (highest dose often 114 µM), usual class: inhibitors. AID 588453; note: nearly all actives have a fitted effect of over 65% in size
# Target sequence (O89049 whole entry, looked up): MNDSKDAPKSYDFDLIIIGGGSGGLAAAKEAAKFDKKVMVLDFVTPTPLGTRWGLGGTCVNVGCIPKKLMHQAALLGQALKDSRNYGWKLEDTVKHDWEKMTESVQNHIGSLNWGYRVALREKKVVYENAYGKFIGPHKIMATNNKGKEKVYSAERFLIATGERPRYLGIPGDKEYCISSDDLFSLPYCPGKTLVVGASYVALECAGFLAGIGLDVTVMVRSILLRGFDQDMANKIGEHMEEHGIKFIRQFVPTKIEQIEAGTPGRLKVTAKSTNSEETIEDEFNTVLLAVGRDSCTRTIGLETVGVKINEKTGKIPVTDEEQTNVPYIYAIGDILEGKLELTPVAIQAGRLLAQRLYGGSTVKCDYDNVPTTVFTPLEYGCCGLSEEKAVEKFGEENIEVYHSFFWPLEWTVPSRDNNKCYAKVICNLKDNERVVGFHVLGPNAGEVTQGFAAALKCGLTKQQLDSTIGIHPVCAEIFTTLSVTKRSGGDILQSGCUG
#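 Rat TrxR1 (90 nM in the dispensed reagent) was pre-reduced with 400 uM NADPH for 5 min at room temperature, then incubated with compound for 15 min. After 400 uM selenite was added, NADPH fluorescence (Ex 340/Em 450 nm) was followed for 8 min.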
# TrxR1 substrate: rat thioredoxin reductase 1 substrate activity; Potency, µM (highest dose often 114 µM); purified TrxR1 substrate turnover, NADPH consumption readout; AID 588456; O89049; actives 0.01% (n = 390,000); note: nearly all actives have a fitted effect of over 50% in size
#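 Rat TrxR1, dispensed at 90 nM, was prereduced with 400 uM NADPH (final) for 5 min at ~22 deg C, then incubated with compound 15 min before 400 uM selenite. A first-read NADPH fluorescence drop versus no-compound background flagged substrates.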
# PLK1 PBD inh: blocks phosphopeptide binding to human PLK1 polo-box domain; Potency, µM, usual class: inhibitors; Plk1 PBD binding of FITC phosphopeptide, fluorescence polarization; actives 2.8% (n = 360,000); P53350; note: series mostly up to about 57 µM; nearly all actives have a fitted effect of over 65% in size
# Sfp PPTase inh: inhibitors of Bacillus subtilis Sfp phosphopantetheinyl transferase; Potency, µM, most hits filed as inhibitors; Biochemical Sfp PPTase activity, qHTS; Q9F4F7; actives 3.5% (n = 310,000);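 note: the enzyme is Sfp with the accession as filed and its product quenches rhodamine fluorescence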
#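 Compounds were incubated with enzyme (final 15 nM) for 15 min at room temperature before substrate addition started the reaction. Fluorescence at 525 nm excitation, 598 nm emission was recorded immediately and after 30 minutes.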
# VDR inhibitor: blocks the human vitamin D receptor; P11473; VDR-SRC2-3 peptide fluorescence polarization, 2 h; actives 0.93% (n = 400,000); Potency, µM, actives largely listed as inhibitors
#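 Measured by FP: displacement of SRC2-3 coactivator peptide from VDR by library compounds, following a two-hour ambient incubation.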
# mIDH1 inhibitor: inhibitors of human mutant IDH1 R132H; Potency, µM (titrated, usually from 76.6 µM), most hits filed as inhibitors; O75874; IDH1-R132H enzyme, NADPH consumption, diaphorase/resazurin fluorescence; actives 0.093% (n = 390,000); AID 602179; note: nearly all actives have a fitted effect of over 65% in size
#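 IDH1-R132H (0.5 ug/mL) preincubated 30 min with compound, then NADPH (0.016 mM) and alpha-KG (2 mM) added; 80 min at RT, pH 7.5. Remaining NADPH coupled via diaphorase/resazurin to fluorescence (540/590 nm); concentration-response curves normalized to no-enzyme control.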
# Hits are given with their value; 0 = inactive; ? = inconclusive; - = no result shown; ! = not active in a repeat; [ ] = remark or other dose. Calls come from the whole dose curve; as a rule, active = well fitted curve in the direction sought with a large enough effect; inconclusive = small, poorly fitted or top-dose-only effect, or another doubt; inactive = no such curve, though single readings can be large; an effect the other way counts as inactive or inconclusive.
SMILES,rTrxR1 inhibitor,TrxR1 substrate,PLK1 PBD inh,Sfp PPTase inh,VDR inhibitor,mIDH1 inhibitor
CC[C@H](C)[C@H](NC(=O)[C@H](CO)NC(=O)[C@H](CC(C)C)NC(=O)[C@@H]1CCCN1C(=O)[C@@H]1CCCN1C(=O)[C@H](CC(=O)O)NC(=O)[C@@H](N)CC(=O)O)C(=O)N[C@@H](CC(=O)O)C(=O)N[C@@H](CC(C)C)C(=O)N[C@H](C(=O)N[C@@H](Cc1ccccc1)C(=O)N[C@@H](Cc1cnc[nH]1)C(=O)N[C@@H](CC(C)C)C(=O)N[C@@H](CC(C)C)C(=O)N[C@@H](CCCNC(=N)N)C(=O)N[C@H](C(=O)N[C@@H](CC(C)C)C(=O)N[C@@H](CC(C)C)C(=O)N[C@@H](CCC(=O)O)C(=O)N[C@@H](CC(C)C)C(=O)N[C@@H](C)C(=O)N[C@@H](CCCNC(=N)N)C(=O)N[C@H](C(=O)N[C@@H](CCC(N)=O)C(=O)N[C@@H](CO)C(=O)N[C@@H](CCC(N)=O)C(=O)N[C@@H](CCCNC(=N)N)C(=O)N[C@@H](CCC(=O)O)C(=O)N[C@@H](CCCNC(=N)N)C(=O)N[C@@H](C)C(=O)N[C@@H](CCC(=O)O)C(=O)N[C@@H](CCC(N)=O)C(=O)N[C@@H](CC(N)=O)C(=O)N[C@@H](CCCNC(=N)N)C(=O)N[C@H](C(=O)N[C@H](C(=O)N[C@@H](Cc1ccccc1)C(=O)N[C@@H](CC(=O)O)C(=O)N[C@@H](CO)C(=O)N[C@H](C(N)=O)C(C)C)[C@@H](C)CC)[C@@H](C)CC)[C@@H](C)O)[C@@H](C)O)[C@@H](C)O,-,-,-,0,0,-
COc1ccccc1/C=C/C(=O)Nc1nc(N)n(-c2ccccc2)n1,0,0,0,0,0,0
O=C(Nc1ccccc1)Nc1ccc2nnsc2c1,0,0,30µM,0,0,0
CCC(=O)Nc1nnc(S(=O)(=O)N(C)Cc2ccco2)s1,?,0,26.7µM,0,?,0
COc1cc(C(=O)NC2CC(C)(C)Cc3c2cnn3-c2ccccc2)cc(OC)c1OC (stereo not drawn),0,0,30µM,0,?,0
CC(=O)Nc1ccc(C(=O)OCC(=O)N(c2ccccc2)C2CCCCC2)cc1,?,0,0,-,0,0
COC(=O)c1ccc(/C=C(\C#N)C(=O)NC(C)c2ccccc2)cc1 (stereo not drawn),22µM,0,?,32µM,?,0
CCCCn1c(=N)n(CC(=O)c2ccc([N+](=O)[O-])cc2)c2ccccc21,-,-,-,56µM,-,-
CCCNC(=O)C(=O)Nc1ccc(N(C)C)cc1,0,0,0,0,0,0
O=C(COC(=O)c1ccccc1C(=O)c1ccccc1)NCc1ccc(F)cc1,0,0,23.8µM,0,?,0
CN(C)c1ccc2ccc3cccc4ccc1c2c34,0,0,-,-,-,-
Cc1nc2nc(SCC(=O)NC3CCC(C)CC3)nn2c(C)c1Cc1ccccc1 (stereo not drawn),0,0,-,-,0,0
CN(C)c1ncnc2c1NC1=C(S2)C(=NCCCC(=O)O)CC(C)(C)C1,?,0[11.4 µM],0,22.4µM,?,0
CCCCCCCOc1ccc(C2(C)NC(=O)NC2=O)cc1 (stereo not drawn),0,0,0,0,0,0
CC/C(=C/c1sc2ccc(C)cc2[n+]1CCO)SC,0,0,0,28µM,?,0
CN(C)C(=S)c1ccccc1,0,0,21µM,20µM,?,0
C=CCCC/C=C(/C)C(OCc1ccc(OC)cc1)C(CC/C=C(\C)C(N)=O)OC (stereo not drawn),-,-,-,0,-,-
CCOc1ccc(CCNC(=O)CCN2N=C(c3ccc(OC)cc3)CCC2=O)cc1OCC,0,0,-,-,0,0
CCOC(=O)C1(Cc2cccc(Cl)c2)CCCN(C(=O)c2ccco2)C1 (stereo not drawn),0,0,13.4µM,0,?,0
Cc1ccc(S(=O)(=O)N2CCCCC2)cc1NC(=O)c1ccco1,-,-,0,-,-,0
CCC(=O)NC(=S)NNC(=O)c1ccccc1[N+](=O)[O-],0,0,0,10µM,0,0
CN(C)C(=O)Cn1cc(S(=O)(=O)Cc2ccccc2)c2ccccc21,0,0,0,0,0,0
O=C(CNC(=O)c1cccs1)N/N=C/c1c[nH]c2ccccc12,0,0,18.9µM,0,0,0
CN1CCN(Cc2cc(COCc3ccccc3)c3cccnc3c2O)CC1,?,0,0,0,?,0
CS(=O)(=O)c1ccc(Cl)c(NC(=O)CN2CCN(S(=O)(=O)/C=C/c3ccccc3)CC2)c1,0,0,0,-,0,0
SMILES,rTrxR1 inhibitor,TrxR1 substrate,PLK1 PBD inh,Sfp PPTase inh,VDR inhibitor,mIDH1 inhibitor
COC(=O)c1ccccc1NC(=O)/C=C/c1ccco1,?,0,0,50µM,0,0
CCNC(=O)c1sc(=S)n(-c2ccc(C)cc2)c1N,0,0,?,56µM,0,0
Cc1nnc(N/N=C/c2c[nH]c3ccccc23)[nH]c1=O,0,0,0,0,0,0
Cc1ccc(-c2cn3nc(-c4ccccc4)c(-c4ccccc4)nc3n2)cc1,0,0,?,0,0,0
O=C(NCc1ccccc1)c1cc(C2CCCN(C(=O)c3ccccc3)C2)on1 (stereo not drawn),-,-,0,-,-,-
COc1ccc(C(=S)N2CCOCC2)cc1OC(=O)c1cc(OC)c(OC)c(OC)c1,0,0,27µM,45µM,?,0
Cc1ccc(C)c(NC(=O)CCC(=O)N/N=C/c2cc([N+](=O)[O-])ccc2O)c1,0,0,38µM,0,0,0
CC(C)(S)[C@@H](N)C(=O)O,0,0,0,50µM,?,0
Cc1ccc(C(=O)NN2C(=O)C3C4C=CC(C4)[C@@H]3C2=O)cc1 (stereo partly drawn),0,0,0,0,0,0
